# Screening data: PubChem BioAssay, several laboratories
# The list is not random: actives were taken first. Their share in the collection is about 4%.
# MITF TRPM1 inh: inhibitors of MITF-driven TRPM1 promoter in melanoma cells | hit rate 0.83% among 330,000 | inhibition, % at 12.5 µM | SK-MEL-5 TRPM1 promoter luciferase, 24 h;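 active means mean inhibition across replicates of 60% or more, whatever share of single replicates reaches that level; inconclusive means some that reach 60%, reason not given; inactive means mean inhibition across replicates below 60%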
# HIF-2a inh: blocks HIF-2a reporter activity. 786-0 RCC cells HIF-2a reporter, luciferase luminescence, overnight. inhibition, % at 18.8 µM. hit rate 0.72% among 360,000. AID 624352;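 active means inhibition of the luminescence signal of 40% or more relative to plate controls, in a single-dose primary screen at 18.75 µM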
# EBV LMP1 NFkB: Epstein-Barr LMP1 NF-kappaB reporter inhibition; hit rate 0.69% among 350,000; LMP1-induced NF-kappaB luciferase reporter cells, luminescence; inhibition, % at 12.5 µM; in the data active means inhibition above about 41%; inconclusive means no clear call, values can overlap the other calls;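 further: 0% = neutral control wells and 100% = reference inhibitor control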
# TROY signal inh: blocks TROY-dependent signaling in reporter cells | hit rate 0.98% among 360,000 | AID 1347056 | Q293 LMP1-TROYcd NF-kB luciferase reporter, 4 h | inhibition, % at 10 µM;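 active means compounds whose plate-normalised and pattern-corrected inhibition of the luciferase reporter signal at the single screening dose is 50% or more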
# Peg3 prom inh-1: reduces Peg3 promoter-driven luciferase expression in HeLa. inhibition, % at 20 µM. HeLa PEG-Prom luciferase reporter, luminescence, overnight. hit rate 1.7% among 360,000. AID 588405;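 active means inhibition of at least 50% at 20 µM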
# TWEAK Fn14 block: TWEAK-Fn14 signaling inhibition | AID 1159606 | inhibition, % at 10 µM | TWEAK-stimulated Fn14 reporter cells, luciferase luminescence, 8 h | hit rate 2% among 360,000; in the data active means inhibition above about 50%
# Peg3 prom inh-2: confirmation of Peg3 promoter inhibitors | hit rate 84% among 1,300 | inhibition, % at 20 µM | HeLa PEG-Prom luciferase reporter, luminescence, overnight | AID 602417 | shares compounds with Peg3 prom inh-1;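 active means at 20 µM dose, 40% or more inhibition averaged across four replicates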
# Starred values were filed as active, the others as inactive; ? = inconclusive; . = no result given.
SMILES,MITF TRPM1 inh,HIF-2a inh,EBV LMP1 NFkB,TROY signal inh,Peg3 prom inh-1,TWEAK Fn14 block,Peg3 prom inh-2
CC(=O)Oc1cccc(N2C(=O)C3C(C2=O)C2C=CC3C23CC3)c1 (stereo not drawn),11,11,0,8,1,0,.
COC(=O)c1ccc(CNC(=O)C2CCC(=O)N(CCc3ccccc3)C2)cc1 (stereo not drawn),-8,6,-17,9,0,7,.
O=C(Nc1ccc(Cl)cc1)Nc1cccc(C(=O)O)c1,80*,66*,62*,-56,53*,11,36
Cc1cc(Br)ccc1NC(=O)CN1C(=O)C2C3CC(c4ccccc4)C(C3)C2C1=O (stereo not drawn),1,-22,-4,25,56*,23,63*
CCOc1ccc(-c2ccc(SC)nn2)cc1,62*,27,59*,75*,76*,-15,45*
COc1ccccc1C1c2ccc3ccccc3c2Oc2ncn(CCCO)c(=N)c21 (stereo not drawn),62*,1,2,-4,102*,-18,97*
CON1C(=O)C(=O)N(OC)C(C)(C)C1(C)C,-7,11,1,-5,-2,-3,.
COc1ccc(CC(N)c2csc(Nc3cc(Oc4ccccc4)ncn3)n2)cc1 (stereo not drawn),.,13,.,18,36,-29,.
C=CCn1c(SCc2csc(C)n2)nc2sc3c(c2c1=O)CCCCC3,3,15,-2,13,-2,4,.
CC(C)n1c(SCC(=O)N2c3ccccc3Sc3ccccc32)nc2c1c(=O)n(C)c(=O)n2C,-1,15,13,12,34,-16,.
Cc1ccccc1OCC(=O)Nc1cccc(C(=O)O)c1,92*,92*,77*,18,84*,59*,85*
Cc1ccc(C(=O)O)cc1NC(=S)NC(=O)c1ccc([N+](=O)[O-])c(C)c1,8,4,1,-7,17,-2,.
COc1cc(CCC(=O)NNC(=O)c2cccc(Cl)c2)cc(OC)c1OC,-9,8,6,-1,15,14,.
COc1ccc(CNC(=O)COC(=O)Cc2ccc(Br)cc2)cc1,9,26,3,-6,0,-2,.
CC(=O)Nc1sc(C)c(C)c1C(=O)OCC(=O)N(CC(C)C)c1c(N)n(Cc2ccccc2)c(=O)[nH]c1=O,103*,18,-249,3,101*,12,55*
Cc1sc2nc(C(C)C)nc(SCC(=O)NCc3ccco3)c2c1C,11,21,1,-19,59*,-1,32
O=C(Nc1ccccc1[N+](=O)[O-])c1cccc(N2C(=O)CCC2=O)c1,9,-7,-6,2,-3,14,.
CCOC(=O)C1CCN(C(=O)c2ccccc2CCc2ccccc2)CC1,-9,3,1,-21,11,-10,.
CC(=O)NC(c1ccccc1)c1cc(Cl)c2cccnc2c1O (stereo not drawn),23,16,35,10,51*,12,65*
Cc1ccc2sc(N(CCCN(C)C)C(=O)c3ccc(S(=O)(=O)N(C)Cc4ccccc4)cc3)nc2c1C,78*,1,-10,18,66*,-11,96*
CC(C)CNC(=O)COC(=O)c1c2c(nc3ccccc13)/C(=C\c1cccs1)CC2,-17,-273,-41,-14,-90,5,.
Oc1c(I)cc(Cl)c2cccnc12,19,13,3,-18,55*,-146,68*
Cc1ncc(CO)c(/C=N/Nc2ccc(C(F)(F)F)cn2)c1O,56,11,30,-4,62*,25,67*
CCSc1nc(N)nc2c1ncn2C1OC(CO)C(O)C1O (stereo not drawn),-1,2,-4,2,-16,-14,.
COCCNC(=O)C1(C)CCN(C(=O)/C=C/c2ccccc2)C1 (stereo not drawn),.,-3,.,4,-12,16,.
SMILES,MITF TRPM1 inh,HIF-2a inh,EBV LMP1 NFkB,TROY signal inh,Peg3 prom inh-1,TWEAK Fn14 block,Peg3 prom inh-2
Cc1cc(C)c(C)c(S(=O)(=O)N2CCNC(=O)C2)c1C,.,14,1,-15,-1,-4,.
Cc1nnc(SCC(=O)N(CC(C)C)c2c(N)n(Cc3ccccc3)c(=O)[nH]c2=O)n1N,-8,-3,-13,-12,6,-1,.
O=C(Nc1ccc(OC(F)(F)F)cc1)N1CCc2nc(NCc3cccc(Oc4ccccc4)c3)ncc2C1,.,-5,.,33,44,35,.
Cc1cc[n+](CC[n+]2ccc(C)cc2)cc1,12,6,8,-4,-3,2,.
Cc1nc(N2CCN(c3ccccc3O)CC2)c2c(-c3ccccc3)csc2n1,18,12,7,12,66*,50,66*
Cc1cc(C)cc(NS(=O)(=O)c2ccc3[nH]cc(C(=O)NCc4ccco4)c(=O)c3c2)c1,23,24,10,14,55*,13,71*
CCOc1ccc(OCc2cccc(C(=O)O)c2)cc1,93*,89*,83*,-30,100*,46,96*
CNCC[C@@H](Oc1ccc(C(F)(F)F)cc1)c1ccccc1,-9,-12,35,10,74*,10,69*
COc1ccc(-c2cc(C(=O)Nc3ccccc3N3CCOCC3)c3ccccc3n2)cc1OC,-1,-4,22,39,58*,40,62*
O=C(Nc1ccccc1)c1nc[nH]c1C(=O)NCCCNC(=O)c1[nH]cnc1C(=O)Nc1ccccc1,4,1,3,7,63*,7,46*
CCc1ccc2c(c1)Sc1ccccc1CC2N1CCN(C)CC1 (stereo not drawn),10,9,-10,-60,55*,-7,77*
COC(=O)c1ccc(NC(=O)CN2CCC(NC(=O)c3ccccc3F)CC2)cc1,.,10,-3,-7,7,-2,.
CN(CC(=O)NCc1ccc(F)cc1)S(=O)(=O)c1ccc(Br)s1,0,11,0,-11,12,7,.
CC(=O)Nc1ccc(N(C(=O)Cc2cccs2)C(C(=O)NC2CCCC2)c2ccncc2)cc1 (stereo not drawn),4,-1,-9,-6,-2,13,.
CCN1CCCC1CN(Cc1cc2ccc(C)cc2[nH]c1=O)C(=S)Nc1ccc(OC)cc1 (stereo not drawn),13,35,-15,-14,63*,1,80*
Cc1c(C)c2cccnc2c2ncccc12,83*,-15,86*,6,57*,-36,43*
O=C(c1ccco1)N1CCN(c2ncnc3c2[nH]c2ccc(Br)cc23)CC1,-6,16,30,20,73*,18,85*
